Several values for one entry are separate records, joined by “and”; a condition that tells them apart may be missing. Identical values can stand only once. Records with an inconclusive call do not appear. The source holds several records for some structures; these can differ, active in one and inactive in another. Activity calls are given as the source filed them. Unless noted, calls come from the whole dose curve; as a rule, active = well fitted curve in the direction sought with a large enough effect; inconclusive = small, poorly fitted or top-dose-only effect, or another doubt; inactive = no such curve, though single readings can be large; an effect the other way counts as inactive or inconclusive.

The target in assay [1] is Cytochrome P450 2D6 (Homo sapiens) (UniProt P10635). The experiment in a line: Cytochrome P450 family 2 subfamily D member 6 (CYP2D6) small molecule antagonists: luciferase biochemical (cell-free) qHTS assay (AID 1645840; active = well fitted curve in the direction sought with a large enough effect in the repeat runs; an effect the other way counts as inactive or inconclusive; note: nearly all actives have a fitted effect of over 55% in size; note: potency is the fitted concentration of half-maximal effect; for activity change, negative = inhibition: series mostly up to about 57 µM; % is set by controls: 0 for no effect and ±100 for the full control effect). The essentials: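 P450-Glo luminescent screen: recombinant CYP2D6 enzyme–proluciferin substrate mix preincubated with compound 10 min at room temperature, then NADPH regeneration added for 1 h at room temperature. Detection reagent added for 20 min; luciferin light read as relative luminescence units.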

Assay [2] addresses Cytochrome P450 2C9 (Homo sapiens) (UniProt P11712). The experiment in a line: Cytochrome P450 family 2 subfamily C member 9 (CYP2C9) small molecule antagonists: luciferase biochemical (cell-free) qHTS assay (AID 1645842; active = well fitted curve in the direction sought with a large enough effect in the repeat runs; an effect the other way counts as inactive or inconclusive; note: nearly all actives have a fitted effect of over 55% in size; note: potency is the fitted concentration of half-maximal effect; for activity change, negative = inhibition: series mostly up to about 57 µM; % is set by controls: 0 for no effect and ±100 for the full control effect). The essentials:
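Luminescence, after 20 min with luciferin detection reagent, reflected CYP2C9 turnover during a 1 h NADPH-driven reaction at 37C. Enzyme-substrate mix contained 0.4% bovine serum albumin and was preincubated with compound 10 min at room temperature.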
Background: Quantitative high-throughput screening tests each substance at several concentrations.

Assay [3] in a line: Primary qHTS for inhibitors of nuclear receptor binding SET domain protein 2 (NSD2) in an RCH-ACV wild type WT cells (2C) (AID 1645877). Note: nearly all actives have a fitted effect of over 70% in size. Note: potency is the fitted concentration of half-maximal effect.
The target in a further assay is Papain (Carica papaya) (UniProt P00784). The experiment in a line: Primary qHTS assay for inhibitors of the protease papain (AID 1645873).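 Note: papain turnover of Z-FR-AMC read as the AMC fluorescence gain over 10 min; series mostly up to about 50 µM; % is set by controls: 0 for no effect and ±100 for the full control effect.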
Assay [4] is described as follows: Primary qHTS for inhibitors of nuclear receptor binding SET domain protein 2 (NSD2) in an isogenic RCH-ACV NSD2 p.E1099K mutant (9B) (AID 1645876). Note: nearly all actives have a fitted effect of over 70% in size. Note: potency is the fitted concentration of half-maximal effect.
Assay [5] in a line: NCATS anti-infectives library activity on HEK293 viability as a counter-qHTS vs the C. elegans viability qHTS (AID 1745854).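 Note: HEK293 cells exposed to compounds for 24 hr before the viability read; % is set by controls: 0 for no effect and ±100 for the full control effect.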 In a few lines:
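HEK293 cells (1,500/well) exposed 24 hr at 37C to 1:5 titrations, up to 41.7 uM final; counter-screen to a C. elegans viability qHTS. Viability by CellTiter-Glo luminescence after 10 min at room temperature; digitonin as control.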

Assay [6] in a line: NCATS anti-infectives library activity on the primary C. elegans qHTS viability assay (AID 1745855; calls by dose curve). The essentials: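 Viability read-out is GFP fluorescence of PE254-GFP-FLuc C. elegans, measured by laser cytometry (488 nm) at day 0, 3 and 7. Ten L1 worms per well were incubated 7 days at 21 °C with compounds and bacterial capsules in S medium.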
Assay [7] addresses Rap guanine nucleotide exchange factor 3 (Homo sapiens) (UniProt O95398). Kind of assay: Confirmatory qHTS for antagonist of cAMP-regulated guanine nucleotide exchange factor 3 (EPAC1) (AID 1645880). Note: nearly all actives have a fitted effect of over 55% in size. Note: potency is the fitted concentration of half-maximal effect. In a few lines: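 Nucleotide exchange uses 100 nM EPAC1, 250 nM RAP1B-BODIPY-GDP and 50 uM GDP, with compounds in a concentration-titration series. After 5 min at room temperature, fluorescence (480 nm ex/540 nm em) is read every 5 min for 30 min. Data are normalized to control ATA and DMSO.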

For assay [8] the target is unchanged. The experiment in a line: Confirmatory qHTS for agonist of cAMP-regulated guanine nucleotide exchange factor 3 (EPAC1) (AID 1645881).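 Note: EPAC1 catalysed release of BODIPY-GDP from Rap1B seen as fluorescence loss; 100% = effect of cAMP agonist control; nearly all actives have a fitted effect of over 75% in size.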
Assay [9] addresses Rap guanine nucleotide exchange factor 4 (Homo sapiens) (UniProt Q8WZA2). Kind of assay: Confirmatory qHTS for agonist of cAMP-regulated guanine nucleotide exchange factor 4 (EPAC2) (AID 1645884).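 Note: nucleotide exchange releases bodipy-GDP from Rap1 and this lowers its fluorescence; nearly all actives have a fitted effect of over 65% in size.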 Note: potency is the fitted concentration of half-maximal effect.
Assay [10] shares this target. The experiment in a line: Confirmatory qHTS for antagonist of cAMP-regulated guanine nucleotide exchange factor 4 (EPAC2) (AID 1645885). Note: nearly all actives have a fitted effect of over 25% in size. Note: potency is the fitted concentration of half-maximal effect.
The nature of assay [11]: Viability counterscreen for antagonist of constitutive androstane receptor (CAR) against the NCATS DSHEA and TCM libraries (AID 1794837).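 Note: compound exposure lasted 24 h before viability reading; 0% is about no effect.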 The essentials:
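Cell viability, CellTiter-Fluor, Ex/Em 405/540 nm, 1 h at 37C. HepG2-CYP2B6-hCAR, 2,500 cells/well; cpds + CITCO 48 uM final (antagonist mode), 24 h, 37C/5% CO2.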
A general note: The purpose of a counterscreen is to sort out artefacts and off-target activity.

The target in assay [12] is Rap guanine nucleotide exchange factor 3 (Homo sapiens) (UniProt O95398). The experiment in a line: Counterscreen qHTS for agonist of cAMP-regulated guanine nucleotide exchange factor 3 (EPAC1) (AID 1645889). Note: % of control where 0% means no effect; nearly all actives have a fitted effect of over 40% in size. The essentials: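 Rap1B-BODIPY-GDP 250 nM + GDP 50 uM; cpds 7-pt, final 9.74 nM–152 uM (activator mode) or from 7.32 nM upwards (inhibitor mode); RT; FI 480/540 nm at 5 and 30 min, then ± cAMP, reread.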
Chain of Rap guanine nucleotide exchange factor 3 (Homo sapiens) (O95398 whole entry, looked up): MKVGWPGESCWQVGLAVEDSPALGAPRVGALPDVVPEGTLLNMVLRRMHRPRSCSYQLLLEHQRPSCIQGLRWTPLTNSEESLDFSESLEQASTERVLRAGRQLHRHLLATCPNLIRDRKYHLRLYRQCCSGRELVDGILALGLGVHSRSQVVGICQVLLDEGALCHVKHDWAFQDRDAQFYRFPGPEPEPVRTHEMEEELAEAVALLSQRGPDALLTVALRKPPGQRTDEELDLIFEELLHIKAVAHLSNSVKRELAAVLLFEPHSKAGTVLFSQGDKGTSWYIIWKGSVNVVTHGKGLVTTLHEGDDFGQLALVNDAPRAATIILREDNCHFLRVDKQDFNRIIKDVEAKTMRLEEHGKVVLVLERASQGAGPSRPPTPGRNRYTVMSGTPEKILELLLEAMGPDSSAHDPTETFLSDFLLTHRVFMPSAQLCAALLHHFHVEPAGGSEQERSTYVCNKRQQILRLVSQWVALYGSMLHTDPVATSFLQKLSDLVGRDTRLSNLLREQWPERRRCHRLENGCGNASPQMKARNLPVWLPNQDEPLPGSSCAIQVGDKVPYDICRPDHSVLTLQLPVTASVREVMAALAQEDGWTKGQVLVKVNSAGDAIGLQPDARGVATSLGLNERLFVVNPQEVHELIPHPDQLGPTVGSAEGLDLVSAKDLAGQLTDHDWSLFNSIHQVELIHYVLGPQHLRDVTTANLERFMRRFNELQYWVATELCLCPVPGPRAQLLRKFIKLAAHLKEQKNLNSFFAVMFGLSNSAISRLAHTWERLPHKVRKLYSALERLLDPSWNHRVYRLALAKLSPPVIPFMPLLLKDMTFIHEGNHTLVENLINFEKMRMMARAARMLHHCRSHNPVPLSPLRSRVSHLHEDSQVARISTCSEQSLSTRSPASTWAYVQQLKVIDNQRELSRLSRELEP

Chain of Cytochrome P450 2D6 (Homo sapiens) (P10635 whole entry, looked up): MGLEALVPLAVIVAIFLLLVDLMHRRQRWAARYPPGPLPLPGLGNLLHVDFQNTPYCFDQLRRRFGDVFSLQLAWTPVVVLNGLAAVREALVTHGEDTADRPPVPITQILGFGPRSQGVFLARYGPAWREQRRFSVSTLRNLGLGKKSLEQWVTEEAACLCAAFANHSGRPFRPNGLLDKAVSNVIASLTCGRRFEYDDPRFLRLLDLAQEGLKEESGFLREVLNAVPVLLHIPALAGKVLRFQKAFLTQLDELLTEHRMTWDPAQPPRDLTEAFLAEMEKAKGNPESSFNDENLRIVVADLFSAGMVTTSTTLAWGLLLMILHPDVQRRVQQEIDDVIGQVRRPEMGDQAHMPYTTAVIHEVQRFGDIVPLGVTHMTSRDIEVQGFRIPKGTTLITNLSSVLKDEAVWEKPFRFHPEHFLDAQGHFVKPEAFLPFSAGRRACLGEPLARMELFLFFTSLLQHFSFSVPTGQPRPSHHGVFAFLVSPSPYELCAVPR
Chain of Rap guanine nucleotide exchange factor 4 (Homo sapiens) (Q8WZA2 whole entry, looked up): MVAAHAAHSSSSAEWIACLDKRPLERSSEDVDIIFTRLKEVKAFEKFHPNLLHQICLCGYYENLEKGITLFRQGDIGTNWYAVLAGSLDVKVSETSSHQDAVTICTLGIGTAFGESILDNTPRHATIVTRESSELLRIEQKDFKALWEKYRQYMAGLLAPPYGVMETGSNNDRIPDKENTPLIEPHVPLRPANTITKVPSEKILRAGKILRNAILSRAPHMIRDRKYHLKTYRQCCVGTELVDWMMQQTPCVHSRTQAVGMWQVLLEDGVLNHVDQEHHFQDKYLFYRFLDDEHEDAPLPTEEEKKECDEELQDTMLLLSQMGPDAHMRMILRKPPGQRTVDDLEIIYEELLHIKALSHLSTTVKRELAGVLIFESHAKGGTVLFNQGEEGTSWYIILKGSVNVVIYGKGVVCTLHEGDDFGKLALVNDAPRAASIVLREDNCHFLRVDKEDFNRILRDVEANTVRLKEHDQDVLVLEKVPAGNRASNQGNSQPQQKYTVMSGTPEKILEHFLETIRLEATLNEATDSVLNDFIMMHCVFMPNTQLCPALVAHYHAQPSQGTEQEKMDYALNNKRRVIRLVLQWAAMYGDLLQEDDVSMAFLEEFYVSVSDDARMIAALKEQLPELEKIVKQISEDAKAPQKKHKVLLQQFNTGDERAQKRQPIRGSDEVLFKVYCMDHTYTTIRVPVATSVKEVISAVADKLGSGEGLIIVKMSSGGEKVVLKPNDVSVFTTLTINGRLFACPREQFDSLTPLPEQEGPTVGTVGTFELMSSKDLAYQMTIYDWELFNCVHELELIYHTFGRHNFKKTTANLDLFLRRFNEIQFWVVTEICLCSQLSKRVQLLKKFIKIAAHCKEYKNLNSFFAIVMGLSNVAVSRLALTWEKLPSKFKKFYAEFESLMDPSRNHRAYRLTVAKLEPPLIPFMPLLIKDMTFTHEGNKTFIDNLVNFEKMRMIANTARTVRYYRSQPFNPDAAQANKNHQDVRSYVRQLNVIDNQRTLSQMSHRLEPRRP
Chain of Cytochrome P450 2C9 (Homo sapiens) (P11712 whole entry, looked up): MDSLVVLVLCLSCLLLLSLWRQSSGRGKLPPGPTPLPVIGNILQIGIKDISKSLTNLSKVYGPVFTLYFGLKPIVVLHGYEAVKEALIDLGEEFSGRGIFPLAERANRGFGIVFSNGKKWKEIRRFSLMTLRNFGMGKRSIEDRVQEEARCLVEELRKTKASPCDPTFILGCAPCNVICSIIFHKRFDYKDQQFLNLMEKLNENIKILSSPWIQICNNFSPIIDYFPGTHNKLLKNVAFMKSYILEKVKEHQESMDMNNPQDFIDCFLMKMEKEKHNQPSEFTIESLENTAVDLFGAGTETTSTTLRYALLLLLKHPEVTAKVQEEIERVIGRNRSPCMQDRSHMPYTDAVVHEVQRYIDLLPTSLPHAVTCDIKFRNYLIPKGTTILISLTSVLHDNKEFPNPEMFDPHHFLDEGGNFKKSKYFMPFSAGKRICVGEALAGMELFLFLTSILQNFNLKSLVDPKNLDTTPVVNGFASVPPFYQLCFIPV
Chain of Papain (Carica papaya) (P00784 whole entry, looked up, the tested form may be a part): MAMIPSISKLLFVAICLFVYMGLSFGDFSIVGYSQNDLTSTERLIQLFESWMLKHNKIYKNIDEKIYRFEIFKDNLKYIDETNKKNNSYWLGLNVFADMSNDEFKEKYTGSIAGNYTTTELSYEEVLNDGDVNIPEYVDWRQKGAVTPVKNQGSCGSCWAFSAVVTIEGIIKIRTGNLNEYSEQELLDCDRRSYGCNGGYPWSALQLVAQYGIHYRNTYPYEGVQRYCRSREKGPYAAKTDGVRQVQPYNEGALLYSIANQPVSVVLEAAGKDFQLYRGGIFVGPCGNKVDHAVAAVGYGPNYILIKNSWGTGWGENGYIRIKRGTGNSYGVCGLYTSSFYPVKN

In the case of `CCCC(=O)O[C@]1(C(=O)CO)CC[C@H]2[C@@H]3CCC4=CC(=O)CC[C@]4(C)[C@H]3[C@@H](O)C[C@@]21C`, the Potency result in assay [1] and in [2] was “inactive” in each case. Besides, in [3], the Potency was 0.0299 µM (active).

For `C[N+]1(CCCCC[N+]2(C)CCCC2)CCCC1`, the Potency entry (in assay [1]; with Papain (Carica papaya)) was “inactive” each time.

Consider `CC1(C)O[C@@H]2[C@@H](CO[C@@]3(COS(N)(=O)=O)OC(C)(C)O[C@@H]23)O1`, for which the Potency entry in [1], in assay [2], in assay [4], in [3], in assay [5] and in [6] was “inactive” in each case.

Regarding `CC(=O)Oc1ccc(C(c2ccc(OC(C)=O)cc2)c2ccccn2)cc1`, the Potency in [1] was 15.5 µM (active); in assay [2], 17.4 µM (active); in assay [10], “inactive and 44.1 µM (active)”. Moreover, the Potency entry in [4], in assay [7] and in assay [9] was “inactive” in each case. Moreover, in [8], the compound was classed as inactive.

For the compound `O=C(CCCN1CCC(O)(c2ccc(Br)cc2)CC1)c1ccc(F)cc1`, the Potency in assay [1] is 2.75 µM (active); in assay [3], 18.8 µM (active). The Potency entry in [2] is “inactive”.

With `CN(C)C(=S)SC(=S)N(C)C`, the Potency entry in assay [1] is “inactive”. The Potency was 2.11 µM (active) in assay [4] and 2.99 µM (active) in [3].

Turning to `CC(=O)OCC(=O)[C@@]12N=C(C)O[C@@H]1C[C@H]1[C@@H]3CCC4=CC(=O)C=C[C@]4(C)[C@H]3[C@@H](O)C[C@@]12C`, the Potency result in [1] and in assay [2] was “inactive” each time. Also, the Potency in assay [3] was 150 nM (active) and 417 nM (active).

In the case of `CCCCCCCCCCCCCCCC[N+](C)(C)CC`, the results for the Potency in assay [1], in [4] and in [3] were 0.174 µM (active), 0.335 µM (active) and 0.299 µM (active), respectively.

As to `C[C@H]1C[C@H]2[C@@H]3CCC4=CC(=O)C=C[C@]4(C)[C@@]3(Cl)[C@@H](O)C[C@]2(C)[C@@]1(O)C(=O)CO`, the Potency in assay [1] was 15.5 µM (active); in [2] it was 17.4 µM (active); in [3] it was 0.0047 µM (active).

For the compound `Nc1ccc(C(=O)O)cc1`, the Potency entry in assay [1], in [2], in assay [4] and in assay [3] was “inactive” each time. In assay [11], the call was inactive.

Turning to `Cc1cc(N)c2cc(NC(=O)Nc3ccc4nc(C)cc(N)c4c3)ccc2n1`, the Potency in assay [1] was 8.71 µM (active); in [7], 25 µM (active); in assay [9], 25.1 µM (active); in assay [10] it was 35 µM (active). For the same compound, the Potency result in assay [2] was “inactive”.

As for `CCCCc1nc(Cl)c(CO)n1Cc1ccc(-c2ccccc2-c2nn[nH]n2)cc1`, the Potency result in assay [1], in assay [4], in assay [3] and in [5] was “inactive” throughout. For the same compound, in [2], the Potency is 2.68 µM (active).

Take `CC1(C)O[C@@H]2C[C@H]3[C@@H]4C[C@H](F)C5=CC(=O)CC[C@]5(C)[C@H]4[C@@H](O)C[C@]3(C)[C@]2(C(=O)CO)O1`: the Potency entry in [1] and in [2] was “inactive” each time. Besides, the Potency in assay [3] is 0.0094 µM (active).

In the case of `Oc1ccc(Cl)cc1Sc1cc(Cl)ccc1O`, the Potency was 12.3 µM (active) in [1], 12.3 µM (active) in assay [2], 18.8 µM (active) in [4] and 31.2 µM (active) in assay [10]. In addition, the call in assay [8] was inactive. For the same compound, the Potency entry in assay [9] is “inactive”. In assay [10], the activity change, negative = inhibition was -4.98% [at 12.7 µM] (inactive). The activation in assay [12] is 18.9% [at 30.8 µM] (inactive).

In the case of `CCCCOc1cc(C(=O)NCCN(CC)CC)c2ccccc2n1`, the Potency is 8.71 µM (active) in assay [1] and 23.7 µM (active) in [3]. In addition, the Potency result in assay [2] was “inactive”.

As for `CCCCC1=NC2(CCCC2)C(=O)N1Cc1ccc(-c2ccccc2-c2nn[nH]n2)cc1`, the Potency result in [1], in assay [4], in assay [3] and in assay [5] was “inactive” in each case. The Potency in [2] is 17.4 µM (active).

For the compound `CC1=C(C(=O)O)N2C(=O)[C@@H](NC(=O)[C@H](N)c3ccc(O)cc3)[C@H]2SC1`, the Potency entry in assay [1], in assay [4] and in assay [3] was “inactive” each time.

As for `CC(Cc1cccc(C(F)(F)F)c1)NCCOC(=O)c1ccccc1` (stereo unspecified), the figures for the Potency in assay [1], in assay [2] and in assay [10] were 0.0069 µM (active), 19.5 µM (active) and 49.4 µM (active), respectively. Further, the compound was called inactive in assay [8]. The Potency entry in [9] was “inactive”.

With `C[C@]12C=CC(=O)C=C1CC[C@@H]1[C@@H]2[C@@H](O)C[C@@]2(C)[C@H]1CC[C@]2(O)C(=O)CO`, the Potency result in [1] and in [2] was “inactive” each time. Besides, the Potency in [3] is 42.2 nM (active) and 209 nM (active).

`CCCCCCc1ccc(O)cc1O`: the Potency is 4.9 µM (active) in assay [1], 8.71 µM (active) in [2], 13.3 µM (active) in assay [4] and 39.3 µM (active) in assay [10]. Moreover, the compound was classed as inactive in [8]. The Potency result in assay [9] was “inactive”.

In the case of `C#C[C@]1(OC(C)=O)CC[C@H]2[C@@H]3CCC4=C[C@@H](OC(C)=O)CC[C@@H]4[C@H]3CC[C@@]21C`, the Potency entry in assay [1], in assay [7], in [9] and in assay [10] was “inactive” throughout. In addition, the Potency in [2] was 13.6 µM (active); in assay [3], 18.8 µM (active). Also, the compound was called inactive in assay [8].

For the compound `CC(O)(P(=O)(O)O)P(=O)(O)O`, the Potency result in [1], in [2], in [4] and in assay [3] was “inactive” throughout. In addition, the activity change, negative = cytotoxicity in assay [5] was 0.883% [at 8.35 µM] (inactive).

Turning to `CC(=O)OCC(=O)[C@@]1(O)[C@H](C)C[C@H]2[C@@H]3CCC4=CC(=O)C=C[C@]4(C)[C@@]3(F)[C@@H](O)C[C@@]21C`, in [1], the Potency entry was “inactive”. Besides, the Potency in assay [3] is 3.3 nM (active) and 12.9 nM (active).

Regarding `CCCCCC=CCC=CCCCCCCCC(=O)OCC`, the Potency in assay [2] was 9.77 µM (active); in assay [4], 23.7 µM (active); in assay [3] it was 18.8 µM (active).

(Values after PubChem BioAssay (NCATS).)
